Rows were chosen to be rich in hits. Some 1.8% of all compounds tested hit in one or more screens of this group.
VLA-4 inh = inhibition in a human VLA-4 binding assay. P13612. 330,000 compounds, 0.2% hits. VLA-4 expressing cells, ligand binding flow cytometry. AID 2557. inhibition, % (about 7 µM as worked out from the volumes in the protocol)
Pemphigus Ab inh = human desmoglein-3 autoantibody binding inhibition; DSG3-coupled beads, scFv-anti-DSG3-GFP binding, flow cytometry; active compounds read low; binding (percent of control), % at 10 µM; P32926; 310,000 compounds, 0.48% hits;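 active = binding more than 3 SD below its plate's average and above zero; inconclusive = below that plate limit but binding exactly zero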;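 note: hits lower antibody fragment binding to DSG3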
GRK2 aptamer HTS = human GRK2 inhibition via aptamer displacement. bead flow cytometry, FAM-aptamer displacement from GRK2. 330,000 compounds, 0.59% hits. inhibition of aptamer binding, % at 10 µM. AID 488847;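 active = inhibition of aptamer binding above 40%, roughly 3 SD of noise, on plates passing a quality check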;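 note: median bead fluorescence of bound FAM aptamer so fluorescent compounds give negative values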
HDAC3 inhib = human HDAC3 inhibition | AID 2718 | inhibition, % at 8.3 µM | O15379 | recombinant HDAC3, fluorogenic peptide/trypsin coupled, fluorescence | 320,000 compounds, 0.15% hits; in the data active = inhibition above about 26%, passing the limit was not always enough; inconclusive = no clear call, values can overlap the other calls
LANA-H2B inh = blocks KSHV LANA binding to histone H2A/H2B. cell-free LANA-H2A/H2B peptide, fluorescence polarization. 320,000 compounds, 0.6% hits. inhibition, % (concentration not given with the values). AID 2629. Q9QR71; in the data active = inhibition mostly above about 10%, no sharp cut-off; inactive = mostly below about 6.7%
Target sequence (Q9QR71 whole entry, looked up): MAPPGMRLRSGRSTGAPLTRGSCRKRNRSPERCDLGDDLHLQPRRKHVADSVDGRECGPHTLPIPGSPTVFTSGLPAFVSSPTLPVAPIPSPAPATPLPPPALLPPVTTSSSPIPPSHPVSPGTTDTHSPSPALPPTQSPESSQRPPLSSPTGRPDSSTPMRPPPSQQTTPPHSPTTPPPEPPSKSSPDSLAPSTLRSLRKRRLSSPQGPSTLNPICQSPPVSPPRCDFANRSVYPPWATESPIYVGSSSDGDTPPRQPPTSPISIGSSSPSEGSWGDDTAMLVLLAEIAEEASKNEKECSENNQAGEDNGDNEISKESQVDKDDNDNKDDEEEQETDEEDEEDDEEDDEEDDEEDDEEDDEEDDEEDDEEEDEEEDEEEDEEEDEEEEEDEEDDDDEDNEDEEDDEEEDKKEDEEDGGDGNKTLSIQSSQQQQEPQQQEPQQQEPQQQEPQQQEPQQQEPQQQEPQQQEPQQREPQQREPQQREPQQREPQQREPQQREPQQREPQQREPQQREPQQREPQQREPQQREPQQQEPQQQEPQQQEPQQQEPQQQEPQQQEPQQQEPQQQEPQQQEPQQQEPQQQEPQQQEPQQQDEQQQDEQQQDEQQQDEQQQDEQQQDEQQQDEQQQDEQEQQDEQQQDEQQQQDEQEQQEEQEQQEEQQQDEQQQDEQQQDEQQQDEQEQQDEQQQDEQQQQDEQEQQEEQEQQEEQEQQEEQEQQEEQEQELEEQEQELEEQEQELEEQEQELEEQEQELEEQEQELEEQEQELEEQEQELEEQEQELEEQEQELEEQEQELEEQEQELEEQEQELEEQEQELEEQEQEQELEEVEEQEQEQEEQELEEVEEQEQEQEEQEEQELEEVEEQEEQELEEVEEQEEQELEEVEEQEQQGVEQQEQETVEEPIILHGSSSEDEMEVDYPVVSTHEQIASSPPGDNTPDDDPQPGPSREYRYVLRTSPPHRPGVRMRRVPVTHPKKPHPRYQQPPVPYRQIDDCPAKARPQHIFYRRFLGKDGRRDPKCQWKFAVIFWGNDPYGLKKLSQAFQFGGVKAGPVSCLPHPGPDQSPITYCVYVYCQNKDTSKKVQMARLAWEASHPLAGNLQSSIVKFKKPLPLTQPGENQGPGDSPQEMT
PKD1 inh = PKD1 (human) kinase inhibition | PKD1 kinase fluorescence polarization assay | 200,000 compounds, 0.056% hits | inhibition, % (no concentration beside the values) | Q15139 | AID 797
The depositor's hits bear a star; ? = inconclusive; . = no result shown; ! = repeats disagree. Cut-off read from the data, not from the text of the source, unless noted: active = inhibition above about 50%; inactive = the rest.

SMILES	VLA-4 inh	Pemphigus Ab inh	GRK2 aptamer HTS	HDAC3 inhib	LANA-H2B inh	PKD1 inh
O=C(NCc1cccc(Cl)c1)c1ccc2c(c1)SC1=NS(=O)(=O)CCN12	10	96	0	4	16*	3
O=C(CNC(=S)NC(=O)c1ccccc1Br)c1ccccc1	0	6.1*	17	-4	-3	2
Oc1ccc(CCNc2c3ccccc3nc3ccccc23)cc1O	4	230	5	7	14*	.
COc1ccc(CNC(=O)COC(=O)c2c(NC(C)=O)sc(C)c2C)cc1OC	.	97	.	.	.	.
N#Cc1ccc(NC(=O)COC(=O)c2cccc(S(=O)(=O)N3CCCC3)c2)cc1	.	104	.	.	.	.
O=C(CCCN1C(=O)c2cccc3cccc(c23)C1=O)N1CCN(c2ccccc2)CC1	22	47*	2	-4	17*	8
Cc1ccc(C)n1NC(=O)c1cccs1	4	83*	0	-3	2	-8
Cc1cc(NC(=S)Nc2ccccc2)ccc1Br	2	108	1	7	22*	7
CCCNC(=O)C(Cc1cccc(OC)c1)NC(=O)c1ccc(C(C)(C)C)cc1 (centres undefined)	18	97	8	1	1	.
C=C(C)COc1ccc(-c2nc(N)ncc2Oc2ccc(OC)cc2)c(O)c1	7	.	1	9	-3	21
COc1cc(Cl)c(C)cc1NC(=O)CCN1C(=O)NC(C)(C)C1=O	.	102	.	.	.	.
CCN(CC)C(=S)SSC(=S)N(CC)CC	11	106	1	1	20*	-7
COc1ccc(NC(=O)Cn2nnc(C(=O)NCc3ccccc3)c2N)cc1Cl	22	89*	1	.	.	2
Cc1cc(N2C(=O)C(O)=C(C(=O)c3ccco3)C2c2ccccc2F)no1 (centres undefined)	3	105	0	7	1	.
CCCOc1ccc(C=Nc2ccc(OC)c(S(=O)(=O)N3CCOCC3)c2)c(O)c1	0	104	0	-1	0	.
O=C1c2ccccc2C(=O)N1CCCn1ccnc1	2	91*	0	-5	0	.
C=CCNC(=O)/C(=C/c1cn(-c2ccccc2)nc1-c1cccc([N+](=O)[O-])c1)NC(=O)c1ccccc1	5	109	0	-1	5	6
CN(C)CCCN(C(=O)c1ccc([N+](=O)[O-])o1)c1nc2cc3c(cc2s1)OCO3	14	109	55*	14	3	.
COc1ccc(C(=N/O)/C(=N/O)c2ccc(OC)cc2)cc1	-13	96	1	13	-6	-11
O=c1oc(-c2ccccc2)nc2c1cnn2-c1ccccc1	10	102	7	3	1	-8
COC(=O)[C@H](CC(C)C)NC(=O)NCc1ccc(Cl)cc1	-3	97	1	9	-3	.
CCN(CC(O)Cn1c2ccccc2c2ccccc21)S(=O)(=O)c1ccc(F)cc1 (centres undefined)	11	100	0	30*	3	-9
O=C(NCCCC(NC(=O)OCc1ccccc1)C(=O)O)OCc1ccccc1 (centres undefined)	19	120	1	5	7	.
CCn1c(CN2CCOCC2)nnc1SCC(=O)Nc1ccccc1C	-23	.	0	-2	127*	.
COC(=O)c1ccc(C(=O)OC)c(NC(=O)COC(=O)c2ccccc2OC)c1	-14	-8.0*	1	-8	-2	0
SMILES	VLA-4 inh	Pemphigus Ab inh	GRK2 aptamer HTS	HDAC3 inhib	LANA-H2B inh	PKD1 inh
Cc1ccc(NC(=O)c2ccccc2NS(=O)(=O)c2ccc(F)cc2)cc1S(=O)(=O)N1CCCCC1	-13	126	3	?	-2	7
Cc1cnc(NC(=O)CSc2nnc(COc3c(C)cccc3C)o2)s1	-1	82*	0	2	0	-4
COc1cc(OC)cc(N(C(=O)C2COc3ccccc3O2)C(C(=O)NC2CCCCC2)c2ccc(O)cc2)c1 (centres undefined)	12	76*	1	11	-5	7
COCCN(C(=O)CCC(=O)Nc1cccnc1)C(C(=O)NC1CCCCC1)c1ccccc1 (centres undefined)	-10	82*	2	0	0	-8
Cn1cccc1C(=O)NCCc1ccccc1	3	92	22	-4	5	.
CCOC(=O)c1c(NC(=O)C2C3C=CC(C3)C2C(=O)O)sc2c1CCCC2 (centres undefined)	-2	37*	2	-5	4	-1
CCc1nnc(NC(=O)c2cc(-c3ccccn3)nc3ccccc23)s1	2	103	0	1	0	0
O=C(O)c1ccccc1C(=O)NCc1ccc(F)cc1	4	97	0	-2	20*	-1
CN(C)CCCn1c2c(c(SCC(=O)Nc3ccc4c(c3)OCCO4)nc1=O)CCCC2	.	103	.	.	.	.
CC(C)=CCN1CCN(Cc2cn(C(C)C)c3ccccc23)CC1CCO (centres undefined)	4	92	0	-10	-4	.
CCn1c(SCC(=O)Nc2ccc(C(C)=O)cc2)nc2nc3c(cc2c1=O)COC(C)(C)C3	3	95*	0	4	2	.
C=C(C)C(=O)Nc1cccc(C2=NOC3(C2)C[C@@H](C(N)=O)N(C(=O)c2ccc(OC)cc2)C3)c1 (some centres undefined)	4	69*	95*	-6	6	.
O=C(O)c1nn(CCOc2ccc(Br)cc2)c(=O)c2ccccc12	14	101	2	5	13*	.
CCOC(=O)c1cc(-c2ccccc2)sc1NC(=O)C(C)OC(=O)c1ccncc1 (centres undefined)	7	105	4	-3	21	4
Cc1nn(-c2ccccc2)nc1-c1nnc(-c2ccc(C(F)(F)F)cc2)o1	5	76*	2	-2	-4	.
O=C(c1cc(Br)ccc1Cl)N1CCCC1	-6	102	0	0	11*	4
c1ccc(COc2ccc(OCCN3CCCC3)cc2)cc1	11	101	0	.	.	-3
Cc1ccc(NC(=O)C2CC(=O)n3c(nc4ccccc43)N2)cc1Cl (centres undefined)	16	111	0	-8	-1	-8
CCOC(=O)C1=C(C)NC(C)=C(C(=O)OCC)C1C(=O)OCC(=O)N(C)C1CCS(=O)(=O)C1 (centres undefined)	3	109	0	-1	20*	2
Cc1cc(C(=O)NCC2CCCO2)n(-c2ccccc2)n1 (centres undefined)	1	105	3	3	-1	-7
CC(OC(=O)c1cc(S(=O)(=O)N2CCOCC2)ccc1F)C(=O)NC1CCCC1 (centres undefined)	-14	100	0	-1	25*	.
COc1ccc(/C=C/C(=O)OCC(=O)NC2CCCC2)cc1OC	-16	96	0	5	-3	.
COc1ccc(C)cc1NS(=O)(=O)c1ccc(Cl)nc1	6	112	2	3	-3	.
C=CCC[C@H](Cc1ccc(F)cc1)C(=O)OC[C@@H](NC(=O)[C@@H](CC=C)CC(=O)N[C@@H](CO)Cc1ccccc1)C(C)(C)C	-2	106	49*	32*	-1	.
Cn1nnnc1SCC(=O)Nc1ncc(C(F)(F)F)cc1Cl	10	95	0	0	3	.
C=CCn1c(SCC(=O)N2c3ccccc3Sc3ccccc32)nnc1-c1ccco1	-3	.	0	0	23*	.
COc1cc(C(=O)NCC(c2ccco2)N2CCc3ccccc3C2)cc(OC)c1OC (centres undefined)	14	112	0	-10	0	.

Screens as filed in PubChem BioAssay.
